# Source: article PMC7862700, “An all-to-all approach to the identification of sequence-specific readers for epigenetic DNA modifications on cytosine”
# Columns and labels:
# Assay in all cases: DAPPL (digital affinity profiling via proximity ligation, sequencing); 10 mM Tris-HCl pH 7.5, 50 mM NaCl, 1 mM DTT, 4% glycerol, room temperature, 30 min; GST-TFs on glutathione beads, 16-mer random dsDNA library, 0.1% formaldehyde crosslink after washing; high values mean tight binding
# [1] = molecular target: T1, FEV (Homo sapiens, UniProt Q99581 1-238); conditions: protein: recombinant; tags: N-terminal GST; dsDNA, one strand shown
# T1 sequence: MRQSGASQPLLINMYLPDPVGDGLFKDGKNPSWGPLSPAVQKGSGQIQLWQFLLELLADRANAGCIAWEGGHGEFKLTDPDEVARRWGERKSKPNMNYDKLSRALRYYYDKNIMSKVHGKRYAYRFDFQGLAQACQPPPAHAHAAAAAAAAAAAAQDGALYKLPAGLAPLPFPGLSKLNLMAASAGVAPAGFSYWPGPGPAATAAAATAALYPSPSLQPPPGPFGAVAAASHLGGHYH
# Outline: (§1)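 Binding signal is each hexamer's read frequency for a factor divided by its frequency in the tag-only sample. The factors were GST-fused human transcription factors from yeast, captured on glutathione beads, DNA-barcoded and pooled with that sample. Pools were incubated with 200 nmole of a random double-stranded 16-mer DNA library in Tris/NaCl/DTT/glycerol buffer at room temperature for 30 min, then washed, crosslinked with 0.1% formaldehyde, proximity-ligated with BsaI/T4 ligase (1 h, 37 °C), PCR-amplified and sequenced on an Illumina NextSeq500.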
# [2] = molecular target: ETV5 (Homo sapiens, UniProt P41161 1-510); conditions: protein: recombinant; tags: N-terminal GST; dsDNA, one strand shown
# Chain of ETV5 (P41161 whole entry): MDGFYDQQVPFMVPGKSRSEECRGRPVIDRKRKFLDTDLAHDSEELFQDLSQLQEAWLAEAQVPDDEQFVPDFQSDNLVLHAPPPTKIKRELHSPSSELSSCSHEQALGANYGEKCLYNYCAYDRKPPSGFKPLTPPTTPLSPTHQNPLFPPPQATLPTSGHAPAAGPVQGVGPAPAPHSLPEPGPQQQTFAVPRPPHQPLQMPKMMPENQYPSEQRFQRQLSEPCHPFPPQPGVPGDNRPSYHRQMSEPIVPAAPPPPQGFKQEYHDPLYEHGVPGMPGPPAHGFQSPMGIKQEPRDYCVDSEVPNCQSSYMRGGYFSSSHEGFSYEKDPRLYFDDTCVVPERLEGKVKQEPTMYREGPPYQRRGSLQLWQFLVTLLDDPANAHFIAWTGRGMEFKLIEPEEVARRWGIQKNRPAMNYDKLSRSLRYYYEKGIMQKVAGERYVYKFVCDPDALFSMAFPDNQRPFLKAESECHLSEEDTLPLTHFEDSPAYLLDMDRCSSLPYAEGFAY
# Outline: as §1
# [3] = molecular target: HSF1 (Homo sapiens, UniProt Q00613 1-529); conditions: protein: recombinant; tags: N-terminal GST; chain copies: 3; dsDNA, one strand shown
# Chain of HSF1 (Q00613 whole entry): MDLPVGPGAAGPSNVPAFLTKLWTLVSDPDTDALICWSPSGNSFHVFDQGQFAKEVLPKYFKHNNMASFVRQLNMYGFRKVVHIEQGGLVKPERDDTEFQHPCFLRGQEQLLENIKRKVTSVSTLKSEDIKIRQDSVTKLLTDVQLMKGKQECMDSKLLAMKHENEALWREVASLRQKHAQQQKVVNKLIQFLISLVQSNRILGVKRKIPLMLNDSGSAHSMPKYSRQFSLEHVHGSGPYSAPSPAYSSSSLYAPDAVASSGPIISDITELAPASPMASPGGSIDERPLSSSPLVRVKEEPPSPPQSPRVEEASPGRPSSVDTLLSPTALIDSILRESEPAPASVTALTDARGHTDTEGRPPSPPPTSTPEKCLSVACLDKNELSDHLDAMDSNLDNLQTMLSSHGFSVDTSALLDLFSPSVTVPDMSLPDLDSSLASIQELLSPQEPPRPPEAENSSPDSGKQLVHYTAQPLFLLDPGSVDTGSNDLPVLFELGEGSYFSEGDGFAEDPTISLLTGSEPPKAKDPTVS
# Outline: as §1
# [4] = molecular target: T2, SPIC (Homo sapiens, UniProt Q8N5J4 1-248); conditions: protein: recombinant; tags: N-terminal GST; dsDNA, one strand shown
# T2 sequence: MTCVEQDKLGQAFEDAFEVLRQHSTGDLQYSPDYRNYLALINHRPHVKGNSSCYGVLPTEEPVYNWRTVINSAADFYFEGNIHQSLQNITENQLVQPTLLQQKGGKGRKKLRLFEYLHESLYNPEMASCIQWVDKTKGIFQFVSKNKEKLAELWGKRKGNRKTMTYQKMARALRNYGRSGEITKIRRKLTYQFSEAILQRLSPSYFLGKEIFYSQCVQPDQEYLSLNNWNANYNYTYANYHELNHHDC
# Outline: as §1
# [5] = molecular target: ELF4 (Homo sapiens, UniProt Q99607 1-663); conditions: protein: recombinant; tags: N-terminal GST; dsDNA, one strand shown
# Chain of ELF4 (Q99607 whole entry): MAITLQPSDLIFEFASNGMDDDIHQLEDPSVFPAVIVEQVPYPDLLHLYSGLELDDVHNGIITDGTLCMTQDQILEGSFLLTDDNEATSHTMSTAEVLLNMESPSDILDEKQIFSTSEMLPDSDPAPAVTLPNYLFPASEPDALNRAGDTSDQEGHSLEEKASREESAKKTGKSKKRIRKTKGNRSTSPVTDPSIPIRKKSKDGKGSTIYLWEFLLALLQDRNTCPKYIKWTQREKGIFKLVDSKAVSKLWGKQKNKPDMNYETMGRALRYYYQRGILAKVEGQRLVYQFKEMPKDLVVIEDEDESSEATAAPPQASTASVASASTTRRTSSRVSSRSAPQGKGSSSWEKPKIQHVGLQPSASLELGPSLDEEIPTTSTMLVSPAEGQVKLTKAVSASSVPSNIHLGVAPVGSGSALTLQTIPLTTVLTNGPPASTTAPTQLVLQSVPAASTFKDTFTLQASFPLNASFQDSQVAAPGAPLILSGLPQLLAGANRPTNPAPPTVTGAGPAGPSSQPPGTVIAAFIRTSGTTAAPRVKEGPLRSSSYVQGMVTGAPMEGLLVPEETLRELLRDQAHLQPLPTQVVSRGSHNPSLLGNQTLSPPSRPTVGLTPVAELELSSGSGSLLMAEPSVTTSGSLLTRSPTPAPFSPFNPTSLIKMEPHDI
# Outline: as §1
# [6] = molecular target: T3, ELK4 (Homo sapiens, UniProt P28324-2 1-405); conditions: protein: recombinant; tags: N-terminal GST; dsDNA, one strand shown
# T3 sequence: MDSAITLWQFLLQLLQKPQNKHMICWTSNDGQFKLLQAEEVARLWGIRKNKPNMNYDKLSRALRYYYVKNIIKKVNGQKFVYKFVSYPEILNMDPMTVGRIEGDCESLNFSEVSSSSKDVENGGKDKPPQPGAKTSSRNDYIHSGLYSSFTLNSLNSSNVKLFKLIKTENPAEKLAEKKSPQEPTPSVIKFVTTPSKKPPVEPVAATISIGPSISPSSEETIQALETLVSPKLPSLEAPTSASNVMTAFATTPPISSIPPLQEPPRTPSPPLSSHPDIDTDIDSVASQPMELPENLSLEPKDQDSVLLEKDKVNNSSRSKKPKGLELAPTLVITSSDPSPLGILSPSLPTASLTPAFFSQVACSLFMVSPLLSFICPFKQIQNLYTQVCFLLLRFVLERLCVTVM
# Outline: as §1
# [7] = molecular target: T4, ETV2 (Homo sapiens, UniProt O00321 1-342); conditions: protein: recombinant; tags: N-terminal GST; dsDNA, one strand shown
# T4 sequence: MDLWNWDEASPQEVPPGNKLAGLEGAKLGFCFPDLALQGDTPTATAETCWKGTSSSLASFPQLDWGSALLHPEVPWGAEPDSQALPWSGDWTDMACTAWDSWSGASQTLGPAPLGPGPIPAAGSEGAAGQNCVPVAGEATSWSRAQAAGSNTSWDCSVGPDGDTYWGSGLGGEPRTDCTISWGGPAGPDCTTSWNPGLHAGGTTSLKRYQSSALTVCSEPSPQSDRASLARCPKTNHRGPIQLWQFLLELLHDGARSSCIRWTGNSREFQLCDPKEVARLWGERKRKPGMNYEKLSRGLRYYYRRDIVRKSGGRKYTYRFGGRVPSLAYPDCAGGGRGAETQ
# Outline: as §1
# [8] = molecular target: T5, ELF3 (Homo sapiens, UniProt P78545 1-371); conditions: protein: recombinant; tags: N-terminal GST; dsDNA, one strand shown
# T5 sequence: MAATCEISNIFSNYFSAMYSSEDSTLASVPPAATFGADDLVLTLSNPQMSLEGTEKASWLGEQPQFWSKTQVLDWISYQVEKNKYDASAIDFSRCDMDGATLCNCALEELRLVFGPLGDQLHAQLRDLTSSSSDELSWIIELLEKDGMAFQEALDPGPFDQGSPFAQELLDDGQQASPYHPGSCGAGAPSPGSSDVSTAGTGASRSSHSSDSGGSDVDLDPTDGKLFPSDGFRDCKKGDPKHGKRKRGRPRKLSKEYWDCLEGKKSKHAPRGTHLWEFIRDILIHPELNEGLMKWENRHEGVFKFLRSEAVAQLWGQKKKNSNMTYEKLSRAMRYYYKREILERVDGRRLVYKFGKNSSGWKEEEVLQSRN
# Outline: as §1
# [9] = molecular target: CRX (Homo sapiens, UniProt O43186 1-299); conditions: protein: recombinant; tags: N-terminal GST; dsDNA, one strand shown
# Chain of CRX (O43186 whole entry): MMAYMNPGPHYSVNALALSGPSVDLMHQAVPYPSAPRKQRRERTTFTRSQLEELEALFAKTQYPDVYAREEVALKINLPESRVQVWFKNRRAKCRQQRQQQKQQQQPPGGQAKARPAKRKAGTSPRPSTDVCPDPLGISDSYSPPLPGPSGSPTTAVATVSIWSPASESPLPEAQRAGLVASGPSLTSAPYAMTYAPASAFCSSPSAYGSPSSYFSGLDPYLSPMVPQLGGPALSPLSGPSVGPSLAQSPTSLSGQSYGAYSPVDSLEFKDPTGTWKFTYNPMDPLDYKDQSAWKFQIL
# Outline: as §1
# [10] = molecular target: ETV1 (Homo sapiens, UniProt P50549 1-477); conditions: protein: recombinant; tags: N-terminal GST; dsDNA, one strand shown
# Chain of ETV1 (P50549 whole entry): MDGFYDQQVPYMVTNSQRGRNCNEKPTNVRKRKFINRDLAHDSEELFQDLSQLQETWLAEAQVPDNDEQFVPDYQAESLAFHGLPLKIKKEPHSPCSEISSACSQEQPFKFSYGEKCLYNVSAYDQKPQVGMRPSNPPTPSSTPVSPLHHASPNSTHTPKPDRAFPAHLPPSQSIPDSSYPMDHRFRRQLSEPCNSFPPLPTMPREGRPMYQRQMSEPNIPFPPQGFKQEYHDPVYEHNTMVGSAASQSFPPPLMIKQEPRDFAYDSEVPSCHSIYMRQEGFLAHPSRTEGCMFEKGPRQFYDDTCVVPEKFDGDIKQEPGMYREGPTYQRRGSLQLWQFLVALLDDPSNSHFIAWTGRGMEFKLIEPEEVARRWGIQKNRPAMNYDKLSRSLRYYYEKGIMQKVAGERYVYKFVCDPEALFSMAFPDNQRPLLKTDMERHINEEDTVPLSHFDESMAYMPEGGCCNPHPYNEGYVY
# Outline: as §1
# [11] = molecular target: T6, ERF (Homo sapiens, UniProt P50548 1-548); conditions: protein: recombinant; tags: N-terminal GST; dsDNA, one strand shown
# T6 sequence: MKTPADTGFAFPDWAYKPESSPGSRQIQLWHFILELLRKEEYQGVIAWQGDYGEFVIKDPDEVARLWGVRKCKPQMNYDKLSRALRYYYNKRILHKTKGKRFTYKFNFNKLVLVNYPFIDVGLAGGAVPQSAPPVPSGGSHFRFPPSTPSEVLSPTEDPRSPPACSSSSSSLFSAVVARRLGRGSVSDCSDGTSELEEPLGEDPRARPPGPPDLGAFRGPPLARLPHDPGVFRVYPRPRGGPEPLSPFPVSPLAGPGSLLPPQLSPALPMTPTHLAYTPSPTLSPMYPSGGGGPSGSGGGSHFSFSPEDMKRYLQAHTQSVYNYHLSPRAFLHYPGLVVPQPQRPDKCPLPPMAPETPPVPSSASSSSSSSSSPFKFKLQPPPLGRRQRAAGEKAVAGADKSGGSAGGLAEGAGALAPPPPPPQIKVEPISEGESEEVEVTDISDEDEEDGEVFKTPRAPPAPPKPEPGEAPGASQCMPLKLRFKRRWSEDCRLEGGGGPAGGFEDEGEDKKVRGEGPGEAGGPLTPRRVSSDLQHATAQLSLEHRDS
# Outline: as §1
# [12] = molecular target: T7, ETV3L (Homo sapiens, UniProt Q6ZN32 1-361); conditions: protein: recombinant; tags: N-terminal GST; dsDNA, one strand shown
# T7 sequence: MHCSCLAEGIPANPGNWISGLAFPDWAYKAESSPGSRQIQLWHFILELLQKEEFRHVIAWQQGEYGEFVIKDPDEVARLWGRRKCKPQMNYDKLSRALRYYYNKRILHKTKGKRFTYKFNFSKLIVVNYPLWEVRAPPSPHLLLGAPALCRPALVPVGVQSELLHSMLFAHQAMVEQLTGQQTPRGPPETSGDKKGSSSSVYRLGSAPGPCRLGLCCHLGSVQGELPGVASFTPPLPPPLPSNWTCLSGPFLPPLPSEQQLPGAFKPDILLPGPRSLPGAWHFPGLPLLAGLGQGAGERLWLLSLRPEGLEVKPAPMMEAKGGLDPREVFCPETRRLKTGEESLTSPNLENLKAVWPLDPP
# Outline: as §1
# [13] = molecular target: T8, ETS2 (Homo sapiens, UniProt P15036 1-469); conditions: protein: recombinant; tags: N-terminal GST; dsDNA, one strand shown
# T8 sequence: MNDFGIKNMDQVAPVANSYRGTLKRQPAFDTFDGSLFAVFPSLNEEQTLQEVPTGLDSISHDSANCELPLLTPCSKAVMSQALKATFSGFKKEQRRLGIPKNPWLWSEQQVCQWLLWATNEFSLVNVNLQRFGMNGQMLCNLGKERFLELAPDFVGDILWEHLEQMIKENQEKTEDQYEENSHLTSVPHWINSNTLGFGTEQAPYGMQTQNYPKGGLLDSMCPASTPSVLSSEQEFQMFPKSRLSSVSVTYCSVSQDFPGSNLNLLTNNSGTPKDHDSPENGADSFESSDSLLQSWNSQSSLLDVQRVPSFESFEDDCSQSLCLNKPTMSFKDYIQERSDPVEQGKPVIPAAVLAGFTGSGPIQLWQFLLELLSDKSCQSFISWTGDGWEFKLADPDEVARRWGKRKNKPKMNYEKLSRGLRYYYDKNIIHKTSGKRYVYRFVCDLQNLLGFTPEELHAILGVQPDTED
# Outline: as §1
# [14] = molecular target: T9, SPDEF (Homo sapiens, UniProt O95238 1-335); conditions: protein: recombinant; tags: N-terminal GST; dsDNA, one strand shown
# T9 sequence: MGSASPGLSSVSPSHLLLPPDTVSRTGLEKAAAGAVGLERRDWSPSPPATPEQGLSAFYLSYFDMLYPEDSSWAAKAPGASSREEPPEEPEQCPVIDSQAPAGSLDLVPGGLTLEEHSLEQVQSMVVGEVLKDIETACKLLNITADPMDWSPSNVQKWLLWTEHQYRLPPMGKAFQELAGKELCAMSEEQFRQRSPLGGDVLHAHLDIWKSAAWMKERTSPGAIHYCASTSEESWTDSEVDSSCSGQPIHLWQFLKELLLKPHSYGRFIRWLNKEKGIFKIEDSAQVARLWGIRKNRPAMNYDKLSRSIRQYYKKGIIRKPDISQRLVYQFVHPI
# Outline: as §1
# [15] = molecular target: T10, ETV7 (Homo sapiens, UniProt Q9Y603 1-341); conditions: protein: recombinant; tags: N-terminal GST; dsDNA, one strand shown
# T10 sequence: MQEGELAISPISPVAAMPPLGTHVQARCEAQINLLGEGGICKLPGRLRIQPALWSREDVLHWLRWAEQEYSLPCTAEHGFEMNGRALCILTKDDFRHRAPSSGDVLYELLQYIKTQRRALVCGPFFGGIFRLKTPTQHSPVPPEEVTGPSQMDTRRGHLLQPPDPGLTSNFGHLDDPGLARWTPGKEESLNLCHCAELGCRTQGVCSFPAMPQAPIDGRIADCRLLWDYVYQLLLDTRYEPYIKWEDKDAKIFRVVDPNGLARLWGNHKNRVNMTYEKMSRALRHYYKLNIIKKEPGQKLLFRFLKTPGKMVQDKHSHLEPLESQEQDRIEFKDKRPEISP
# Outline: as §1
# [16] = molecular target: T11, ELF5 (Homo sapiens, UniProt Q9UKW6-2 1-255); conditions: protein: recombinant; tags: N-terminal GST; dsDNA, one strand shown
# T11 sequence: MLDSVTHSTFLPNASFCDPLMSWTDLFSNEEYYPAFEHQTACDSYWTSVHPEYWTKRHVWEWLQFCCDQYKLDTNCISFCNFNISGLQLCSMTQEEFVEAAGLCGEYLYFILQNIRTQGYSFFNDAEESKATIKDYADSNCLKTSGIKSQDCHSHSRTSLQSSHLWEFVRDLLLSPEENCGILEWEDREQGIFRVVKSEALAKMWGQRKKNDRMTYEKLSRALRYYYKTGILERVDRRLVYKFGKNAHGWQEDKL
# Outline: as §1
# [17] = molecular target: T12, ETV3 (Homo sapiens, UniProt P41162-2 1-143); conditions: protein: recombinant; tags: N-terminal GST; dsDNA, one strand shown
# T12 sequence: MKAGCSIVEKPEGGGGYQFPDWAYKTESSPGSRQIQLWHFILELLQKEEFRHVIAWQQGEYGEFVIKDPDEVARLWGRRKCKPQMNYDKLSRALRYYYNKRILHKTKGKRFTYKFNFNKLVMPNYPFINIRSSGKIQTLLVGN
# Outline: as §1
# [18] = molecular target: ETV6 (Homo sapiens, UniProt P41212 1-452); conditions: protein: recombinant; tags: N-terminal GST; dsDNA, one strand shown
# Chain of ETV6 (P41212 whole entry): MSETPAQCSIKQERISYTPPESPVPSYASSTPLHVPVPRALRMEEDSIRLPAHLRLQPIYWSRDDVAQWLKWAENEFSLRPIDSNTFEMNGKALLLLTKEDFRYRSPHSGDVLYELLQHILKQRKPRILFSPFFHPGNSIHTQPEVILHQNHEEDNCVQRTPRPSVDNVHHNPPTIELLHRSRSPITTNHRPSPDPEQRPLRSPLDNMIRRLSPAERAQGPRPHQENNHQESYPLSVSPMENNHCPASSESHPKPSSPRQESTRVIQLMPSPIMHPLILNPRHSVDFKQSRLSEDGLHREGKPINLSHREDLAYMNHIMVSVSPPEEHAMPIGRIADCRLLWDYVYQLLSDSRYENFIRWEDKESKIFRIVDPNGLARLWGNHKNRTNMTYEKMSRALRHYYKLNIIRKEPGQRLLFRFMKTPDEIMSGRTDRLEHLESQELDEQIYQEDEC
# Outline: as §1
sequence,measurement,setting,value
GCTTGC,binding signal,[1],"1.2 fold enrichment (6-mer frequency, TF over GST control)"
same,binding signal,[2],"1.22 fold enrichment (6-mer frequency, TF over GST control)"
same,binding signal,[3],"1.1 fold enrichment (6-mer frequency, TF over GST control)"
same,binding signal,[4],"1.44 fold enrichment (6-mer frequency, TF over GST control)"
same,binding signal,[5],"1.09 fold enrichment (6-mer frequency, TF over GST control)"
same,binding signal,[6],"1.34 fold enrichment (6-mer frequency, TF over GST control)"
same,binding signal,[7],"1.31 fold enrichment (6-mer frequency, TF over GST control)"
same,binding signal,[8],"1.03 fold enrichment (6-mer frequency, TF over GST control)"
same,binding signal,[9],"1.14 fold enrichment (6-mer frequency, TF over GST control)"
same,binding signal,[10],"1.25 fold enrichment (6-mer frequency, TF over GST control)"
same,binding signal,[11],"1.24 fold enrichment (6-mer frequency, TF over GST control)"
same,binding signal,[12],"1.29 fold enrichment (6-mer frequency, TF over GST control)"
same,binding signal,[13],"1.24 fold enrichment (6-mer frequency, TF over GST control)"
same,binding signal,[14],"1.22 fold enrichment (6-mer frequency, TF over GST control)"
same,binding signal,[15],"1.21 fold enrichment (6-mer frequency, TF over GST control)"
same,binding signal,[16],"1.03 fold enrichment (6-mer frequency, TF over GST control)"
same,binding signal,[17],"1.19 fold enrichment (6-mer frequency, TF over GST control)"
same,binding signal,[18],"1.15 fold enrichment (6-mer frequency, TF over GST control)"
